Measured values from PubChem BioAssay (NCATS).
Inconclusive results are not listed. Where a call stands in place of a potency, no number is given. Active and inactive are the calls of the source. Calls follow the shape of the dose curve; as a rule, active = well fitted cell-killing curve with a large enough effect; inconclusive = small, poorly fitted or top-dose-only effect, or effect the other way; inactive = no such curve, though single readings can be large or run the other way.

Tests used:
[1] = Viability qHTS for spleen associated tyrosine kinase inhibitor (SYKi) naive MV4-11 cells (AID 1963823); also: nearly all actives have a fitted effect of over 40% in size
In short: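 Compounds were dispensed acoustically onto plates, MV4-11 cells (SYKi-naive) added at 500 per well, and plates incubated 72 hr at 37 C. CellTiter-Glo was added and luminescence measured after 10 min.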

[2] = Viability qHTS for spleen associated tyrosine kinase inhibitor (SYKi) drug resistant MV4-11 cells (AID 1963824); also: nearly all actives have a fitted effect of over 35% in size
In short: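 SYK inhibitor-resistant MV4-11 AML cells, 500 per well, added to predispensed compounds and incubated 72 hr at 37 C, 5% CO2. Viability measured by CellTiter-Glo luminescence after 10 min at room temperature.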
Potency is read from the fitted curve at half-maximal effect.

Compound	Potency [1]	Potency [2]
CC[C@H](C)[C@@H]([C@@H](CC(=O)N1CCC[C@H]1[C@H](OC)[C@@H](C)C(=O)N[C@@H](Cc1ccccc1)c1nccs1)OC)N(C)C(=O)[C@@H](NC(=O)[C@H](C(C)C)N(C)C)C(C)C	inactive	inactive
N#Cc1cc([N+](=O)[O-])c2sc(C(N)=O)[n+]([O-])c2c1	1840 nM (active)	1640 nM (active)
O=C(O)Cc1cn(C2OCC(O)C(O)C2O[C@@H]2O[C@H](CO)[C@@H](O)[C@H](O)[C@H]2O)c2ccccc12 (stereo not given in full)	inactive	inactive
Cc1nc2c(O)cccc2c(=O)[nH]1	inactive	inactive
CC(=O)OC1C(O)C(C)(O)C(/C=C/C(=O)O)C2(C)CCCC(C)(C)C12 (stereo not given)	inactive	inactive
C=C(C)C1CC2(CO)C(=CC1=O)CCC(O)C2C (stereo not given)	inactive	inactive
CN1CCC(c2c(O)cc(O)c3c(=O)cc(-c4ccccc4Cl)oc23)C(O)C1 (stereo not given)	259 nM (active)	206 nM (active)
CO[C@H]1[C@@H](O)[C@H](O[C@H]2CC[C@@]3(C)C(CCC4C3CC[C@]35COC6(COC(=O)C6)C3CCC45O)C2)O[C@@H](C)[C@@H]1OC1OC(CO)C(OC2OC(CO)C(O)C(O)C2O)C(O)C1O (stereo not given in full)	1230 nM (active)	1100 nM (active)
NC(=O)C(O[C@@H]1O[C@H](CO[C@@H]2O[C@H](CO)[C@@H](O)[C@H](O)[C@H]2O)[C@@H](O)[C@H](O)[C@H]1O)c1ccccc1 (stereo not given in full)	inactive	inactive
CCNC(=O)c1noc(-c2cc(Cl)c(O)cc2O)c1-c1ccc(OC)cc1	32.6 nM (active)	58 nM (active)
